Broadly, the AC50 is the midpoint of the concentration-response curve, whichever way the signal moves.

Our source for the AC50 and outcome values is PubChem BioAssay (EPA / NIEHS).

Assay [1] can be described thus: APR_HepG2_CellLoss_72hr: Apredica 72-hour HepG2 Assay for Cell Loss (AID 2282915). To be noted: high-content imaging. In a few lines:
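HepG2 cells exposed 72 h to compound at 0.39–200 uM (10 concentrations, duplicate) in 0.5% DMSO. Fixed with 3.7% formaldehyde and Hoechst 33342-stained. Imaged at 20x; nuclear count gives cell number, fitted bidirectionally versus DMSO.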

The nature of assay [2]: APR_HepG2_P-H2AX_72hr: Apredica 72-hour HepG2 Assay for H2AX Phosphorylation (AID 2282916).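 Also: phospho-histone H2A.x immunostain intensity per cell marking DNA damage.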 To be noted: imaging, actives raise or lower the signal. Put shortly:
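HepG2 cells treated 72 h at 0.39–200 uM, 0.5% DMSO final, duplicates. Formaldehyde-fixed, Triton-permeabilised, immunostained for phospho-H2A.x with Hoechst; fluorescence imaged at 20x, bidirectional fit versus DMSO.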

A short description of assay [3]: APR_HepG2_MitoMembPot_72hr: Apredica 72-hour HepG2 Assay for Mitochondrial Membrane Potential (AID 2282917). To be noted: imaging, actives raise or lower the signal. In a few lines:
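HepG2 cells dosed 72 hr with compound at 0.39–200 uM in duplicate, 0.5% v/v DMSO final. Mitochondria stained with 250 nM MitoTracker Red CMXRos for 30 min before formaldehyde fixation, imaged by high-content fluorescence; bidirectional fit versus DMSO.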

The nature of assay [4]: APR_HepG2_MitoticArrest_72hr: Apredica 72-hour HepG2 Assay for Mitotic Arrest (AID 2282918). To be noted: high-content imaging, actives raise or lower the signal. In a few lines:
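HepG2 cells treated 72 h at 0.39–200 uM, 0.5% DMSO final; formaldehyde-fixed, stained with Hoechst 33342 and phospho-histone H3 antibody, imaged by high-content fluorescence; bidirectional fit versus DMSO.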

Assay [5] is described as follows: APR_HepG2_MicrotubuleCSK_72hr: Apredica 72-hour HepG2 Assay for Microtubule CSK Stabilty (AID 2282919). To be noted: HepG2 microtubule cytoskeleton, high-content imaging, actives raise or lower the signal. In a few lines:
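HepG2 cells were exposed 72 hr to compound at 0.39–200 uM in duplicate (0.5% DMSO final), then fixed and permeabilized. Alpha-tubulin immunofluorescence was imaged by high-content microscopy, with bidirectional fitting against DMSO and taxol as positive control.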

Assay [6] is described as follows: APR_HepG2_P-H2AX_24hr: Apredica 24-hour HepG2 Assay for H2AX Phosphorylation (AID 2282920). To be noted: high-content imaging, actives raise or lower the signal. In a few lines:
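HepG2 cells dosed 24 h at 0.39–200 uM (10 points, duplicate, 0.5% DMSO final). Formaldehyde-fixed and permeabilized, then immunostained for phospho-H2A.x with Hoechst. Fluorescence quantified by high-content imaging, fitted bidirectionally versus DMSO.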

Assay [7] can be described thus: APR_HepG2_StressKinase_72hr: Apredica 72-hour HepG2 Assay for Stress Kinase (AID 2282921). To be noted: HepG2 stress kinase (phospho-c-Jun) imaging, actives raise or lower the signal. Put shortly: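 HepG2 cells treated 72 hr with 0.39–200 uM compound, 0.5% v/v DMSO, duplicate wells. After formaldehyde fixation and Triton permeabilization, stained with anti-phospho-c-Jun (1:500) and Cy3 secondary, imaged at 20x. Fitted in both directions against DMSO.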

Assay [8] is described as follows: APR_HepG2_StressKinase_24hr: Apredica 24-hour HepG2 Assay for Stress Kinase (AID 2282922). To be noted: HepG2 stress kinase (phospho-c-Jun) imaging, actives raise or lower the signal. In a few lines:
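HepG2 cells exposed 24 h to 0.39–200 uM compound in duplicate (0.5% v/v DMSO final). Cells fixed in 3.7% formaldehyde, permeabilized and immunostained for phospho-c-Jun; read by high-content fluorescence imaging, fitted bidirectionally against DMSO.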

Assay [9] is described as follows: APR_HepG2_p53Act_72hr: Apredica 72-hour HepG2 Assay for p53 Activation (AID 2282923).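 Also: average cellular p53 protein immunofluorescence intensity in HepG2 cells.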 To be noted: high-content imaging, actives raise or lower the signal. Put shortly:
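HepG2 cells exposed 72 h to 0.39–200 uM in 0.5% DMSO, duplicates. Fixed, permeabilized cells immunostained for p53 (Cy5) with Hoechst; imaged at 20x, fluorescence analyzed bidirectionally against DMSO.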

The nature of assay [10]: APR_HepG2_MitoMass_72hr: Apredica 72-hour HepG2 Assay for Mitochondrial Mass (AID 2282924).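 Also: MitoTracker Red CMXRos stain intensity per cell imaged as mitochondrial mass.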 To be noted: high-content imaging, actives raise or lower the signal. Put shortly:
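HepG2 cells dosed 72 hr at 0.39–200 uM (0.5% DMSO), in duplicate. MitoTracker Red CMXRos 250 nM loaded 30 min before formaldehyde fixation; high-content fluorescence imaging, bidirectional fit versus DMSO.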

Assay [11] can be described thus: ATG_CRE_CIS: Attagene CIS-FACTORIAL HepG2 Assay for human cAMP Responsive Element (CRE) binding protein 3 (AID 2282926). To be noted: HepG2 CRE cis-reporter, Attagene multiplexed mRNA; actives raise or lower the signal. In a few lines: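 HepG2 cells transiently transfected with cis-element-driven multiple reporter transcription units; CRE reporter mRNA measured 24 h after dosing by RT-PCR, 6-FAM labelling, HpaI digestion and capillary electrophoresis. Bidirectional fit versus DMSO baseline.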

Assay [12] deals with CCAAT/enhancer-binding protein beta (Homo sapiens) (UniProt P17676). As to the kind of experiment: ATG_C_EBP_CIS: Attagene CIS-FACTORIAL HepG2 Assay for human CCAAT/Enhancer Binding Protein (C/EBP) beta (AID 2282927). To be noted: HepG2 Attagene cis-factorial transcription factor reporter; actives raise or lower the signal. In a few lines: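 Transiently transfected HepG2 (MRTU library, endogenous TF-driven promoters); 24 h dosing; total RNA → oligo(dT) RT → PCR → 6-FAM primer extension → HpaI digest → CE; fit bidirectionally vs DMSO.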

The nature of assay [13]: ATG_DR4_LXR_CIS: Attagene CIS-FACTORIAL HepG2 Assay for human Liver X Receptor (LXR), DR4 submotif (AID 2282929). To be noted: HepG2 Attagene DR4 cis-reporter, mRNA transcription; actives raise or lower the signal. In a few lines:
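HepG2 cells were transiently transfected with multiple cis-regulated reporter units and dosed for 24 hours. The DR4 reporter mRNA was quantified by RT-PCR, 6-FAM labelling and capillary electrophoresis. Bidirectional fits used DMSO as baseline.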

For assay [14], the target named is Aryl hydrocarbon receptor (Homo sapiens) (UniProt P35869). As to the kind of experiment: ATG_Ahr_CIS: Attagene CIS-FACTORIAL HepG2 Assay for human Aryl Hydrocarbon Receptor (Ahr) (AID 2282930). To be noted: HepG2 AhR cis-factorial reporter transcription; actives raise or lower the signal. In a few lines: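 Read-out: reporter mRNA quantified by RT-PCR with fluorescent primer extension and capillary electrophoresis. Human HepG2 liver cells carried transfected cis-promoter reporter units and were exposed to chemical for 24 h; gain or loss fitted relative to DMSO.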

Assay [15] can be described thus: ATG_AP_1_CIS: Attagene CIS-FACTORIAL HepG2 Assay for human Activator Protein 1 (AP-1) (AID 2282931). To be noted: HepG2 Attagene cis-factorial AP-1 reporter mRNA; actives raise or lower the signal. In a few lines:
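HepG2 cells transiently transfected with cis-element-driven reporter transcription units, dosed for 24 hours. Reporter mRNA measured by RT-PCR, 6-FAM labelling, HpaI digestion and capillary electrophoresis. Bidirectional fitting against DMSO baseline.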

Assay [16] in a line: ATG_AP_2_CIS: Attagene CIS-FACTORIAL HepG2 Assay for human Activator Protein 2 (AP-2) (AID 2282932). To be noted: HepG2 AP-2 cis-reporter, Attagene transcription factor profiling; actives raise or lower the signal. Put shortly: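 HepG2 cells transiently transfected with cis-element reporter units and exposed for 24 h. Reporter mRNA measured by RT-PCR, FAM labelling, HpaI digestion and capillary electrophoresis. Changes in either direction fitted relative to DMSO.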

Assay [17] can be described thus: ATG_CMV_CIS: Attagene CIS-FACTORIAL HepG2 Assay for human CMV (Internal Marker) (AID 2282928).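 Also: endpoint acts as a background internal control marker rather than a target.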 To be noted: HepG2 CMV promoter reporter, transcription factor profiling; actives raise or lower the signal. Put shortly:
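Cell system: HepG2, transiently transfected multiple reporter units under cis promoters. Exposure: 24 h. Detection: RT-PCR, FAM labeling, HpaI digestion, capillary electrophoresis. Analysis: bidirectional, DMSO baseline.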

Assay [18] has as its target Retinoic acid receptor alpha (Homo sapiens) (UniProt P10276). As to the kind of experiment: ATG_DR5_RAR_CIS: Attagene CIS-FACTORIAL HepG2 Assay for human Retinoic Acid Receptor Alpha (RARE), DR5 submotif (AID 2282934). To be noted: HepG2 Attagene cis-factorial RARE DR5 reporter, mRNA; actives raise or lower the signal. Put shortly:
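Read-out: DR5-driven reporter transcript measured by RT-PCR, 6-FAM primer extension, HpaI digest and capillary electrophoresis. Human HepG2 liver cells carry transiently transfected cis-element reporter constructs; dosing lasts 24 h. Gain or loss of signal fitted against DMSO baseline.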

Assay [19] can be described thus: ATG_BRE_CIS: Attagene CIS-FACTORIAL HepG2 Assay for human Bone Morphogenetic Protein (BMP) Response Element (BRE) (AID 2282933). To be noted: HepG2 BMP response element reporter, Attagene transcription factor profiling; actives raise or lower the signal. In a few lines:
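Read-out: reporter mRNA induction quantified by RT-PCR and capillary electrophoresis after 24 h chemical exposure of transfected HepG2 cells. Endogenous factor activity on the BMP response element; gain or loss fitted against DMSO baseline.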

Each structure is given as a SMILES string. The source made the active and inactive calls. The calls were made as follows: active = hit-call score of the fitted dose curve at least 0.9, where 1 is the maximum; inactive = score below 0.9.

Chain of Aryl hydrocarbon receptor (Homo sapiens) (P35869 whole entry, looked up): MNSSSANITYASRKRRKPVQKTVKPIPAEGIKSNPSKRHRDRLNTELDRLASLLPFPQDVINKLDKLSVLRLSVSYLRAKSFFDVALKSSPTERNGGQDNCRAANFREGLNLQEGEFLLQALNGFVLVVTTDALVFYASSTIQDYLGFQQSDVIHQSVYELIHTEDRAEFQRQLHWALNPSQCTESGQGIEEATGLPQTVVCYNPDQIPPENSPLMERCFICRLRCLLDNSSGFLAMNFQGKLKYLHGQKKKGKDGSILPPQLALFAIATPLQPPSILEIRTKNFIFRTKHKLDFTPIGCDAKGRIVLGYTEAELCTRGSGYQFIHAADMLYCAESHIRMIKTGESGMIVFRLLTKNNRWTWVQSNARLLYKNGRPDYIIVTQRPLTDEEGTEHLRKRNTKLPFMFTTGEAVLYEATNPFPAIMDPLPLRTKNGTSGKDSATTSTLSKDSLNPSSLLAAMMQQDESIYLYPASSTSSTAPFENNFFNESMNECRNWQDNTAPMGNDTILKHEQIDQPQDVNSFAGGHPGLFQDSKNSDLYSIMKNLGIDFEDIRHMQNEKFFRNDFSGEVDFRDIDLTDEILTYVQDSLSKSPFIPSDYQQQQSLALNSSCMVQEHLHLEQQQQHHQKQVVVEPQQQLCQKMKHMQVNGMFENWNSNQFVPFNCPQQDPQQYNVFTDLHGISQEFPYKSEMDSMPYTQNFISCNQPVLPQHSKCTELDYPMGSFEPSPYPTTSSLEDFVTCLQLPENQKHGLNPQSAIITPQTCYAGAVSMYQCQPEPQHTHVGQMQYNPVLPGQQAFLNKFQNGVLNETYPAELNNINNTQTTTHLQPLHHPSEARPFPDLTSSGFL
Chain of CCAAT/enhancer-binding protein beta (Homo sapiens) (P17676 whole entry, looked up): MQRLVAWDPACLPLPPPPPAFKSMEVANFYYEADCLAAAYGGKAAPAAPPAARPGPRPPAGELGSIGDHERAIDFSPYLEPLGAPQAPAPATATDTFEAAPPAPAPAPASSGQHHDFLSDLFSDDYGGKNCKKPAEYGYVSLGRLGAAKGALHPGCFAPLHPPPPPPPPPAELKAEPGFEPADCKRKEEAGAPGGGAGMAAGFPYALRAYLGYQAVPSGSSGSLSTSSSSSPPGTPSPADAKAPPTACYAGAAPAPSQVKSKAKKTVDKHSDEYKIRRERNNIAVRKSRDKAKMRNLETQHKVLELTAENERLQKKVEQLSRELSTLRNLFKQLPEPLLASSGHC
Chain of Retinoic acid receptor alpha (Homo sapiens) (P10276 whole entry, looked up): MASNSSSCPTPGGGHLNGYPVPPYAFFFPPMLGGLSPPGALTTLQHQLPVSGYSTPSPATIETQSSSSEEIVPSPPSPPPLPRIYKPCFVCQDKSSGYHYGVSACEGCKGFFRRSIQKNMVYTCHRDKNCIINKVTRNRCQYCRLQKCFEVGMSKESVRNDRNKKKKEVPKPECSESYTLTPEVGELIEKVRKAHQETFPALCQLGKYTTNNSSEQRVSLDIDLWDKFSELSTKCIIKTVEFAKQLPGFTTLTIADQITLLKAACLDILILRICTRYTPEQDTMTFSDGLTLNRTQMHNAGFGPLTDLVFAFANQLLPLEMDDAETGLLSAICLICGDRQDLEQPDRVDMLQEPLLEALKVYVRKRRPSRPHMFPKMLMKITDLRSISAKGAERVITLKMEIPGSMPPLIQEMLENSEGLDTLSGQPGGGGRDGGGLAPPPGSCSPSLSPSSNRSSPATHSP

In the case of `NC(=O)Cn1c(=O)cc(CCN2CCN(c3nccc4sccc34)CC2)c2ccc(F)cc21`, the concentration at half-maximal activity (AC50) in [1] was 82 µM (active); in assay [2] it was 101 µM (active); in assay [4] it was 98.9 µM (active); in assay [9] it was 101 µM (active). For the same molecule, the molecule was classed as inactive in [3], in [5], in assay [6], in [7], in assay [8] and in [10]. In addition, the result in [11], in assay [12], in assay [13], in assay [14], in assay [15] and in assay [16] was inactive.
Take `Clc1cc(Cl)c(Cl)cc1Cl`: the result in assay [1], in assay [2], in assay [3], in [4], in [5] and in [6] was inactive. In addition, the molecule was classed as inactive in assay [7], in assay [8], in assay [9], in assay [10], in [11] and in assay [12]. Moreover, the molecule was called inactive in assay [17], in assay [13], in [14], in assay [15], in [16] and in assay [18].
Turning to `COc1cc(-c2nc(NC(=O)c3cc4cc(C)cc(C)c4n3CC(=O)O)sc2CCC2CCCCC2)c(OC)cc1Cl`, the AC50 is 26.4 µM (active) in [1]; 41.1 µM (active) in assay [4]; 25.2 µM (active) in [5]; 38.9 µM (active) in assay [6]; 48.8 µM (active) in [8]; 78.6 µM (active) in assay [10]. In addition, the AC50 was 36 µM (active) in [11]; 4.79 µM (active) in assay [12]; 10.4 µM (active) in assay [14]; 3.59 µM (active) in [15]; 10.4 µM (active) in [19]. In addition, the call in [2], in [3], in assay [7], in assay [9] and in [13] was inactive.
For `C=CCOC(=O)c1ccccc1C(=O)OCC=C`, the molecule was called inactive in [1], in assay [2], in assay [3], in assay [4], in assay [5] and in assay [6]. Moreover, the result in assay [7], in [8], in assay [9], in [10], in assay [11] and in [14] was inactive. Moreover, the AC50 in [12] was 26.4 µM (active); in [13] it was 26.2 µM (active); in assay [15], 25.8 µM (active).
